Values joined by “and” are separate entries in the source; they are usually repeats but may differ in a detail not shown here. Equal entries are not always repeated. About 79,000 compounds went through this panel and 15% of them were active in at least one assay; those are over-represented in the sample as a whole. Active and inactive are the calls of the source. Cut-off read from the data, not from the text of the source: active = growth inhibition above about 70%; inactive = the rest.
Assays:
[1] = NCI Yeast Anticancer Drug Screen. Data for the rad52 strain (AID 147);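 note: 0% = growth of vehicle-treated control cultures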; conditions: S. cerevisiae rad52 mutant growth inhibition, hits give high values
Procedure, shortened: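 Screen used a yeast mutant impaired in DNA repair. After compound exposure, growth was measured. Values reflect inhibition compared with vehicle-treated cells.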

[2] = NCI Yeast Anticancer Drug Screen. Data for the wt1 strain (AID 149);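 note: 0% = growth of vehicle-treated wt1 cultures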; conditions: S. cerevisiae wt1 strain (SPY 50644) growth inhibition, hits give high values
Procedure, shortened: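 wt1 yeast, compound-treated; % growth inhibition vs vehicle control.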

[3] = NCI Yeast Anticancer Drug Screen. Data for the rad50EPP+ strain (AID 151);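 note: 0% = growth of vehicle-treated control cultures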; conditions: S. cerevisiae rad50 mutant strain, hits give high values
Procedure, shortened: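 Exposing the rad50EPP+ strain to each compound, growth was compared with vehicle-only cultures to give inhibition.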

[4] = NCI Yeast Anticancer Drug Screen. Data for the rad50 strain (AID 155);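 note: 0% = growth of vehicle-only cultures of the same strain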; conditions: S. cerevisiae rad50 strain growth inhibition, hits give high values
Procedure, shortened: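 Genetically altered yeast (DNA repair pathway); compound treatment; growth inhibition vs vehicle ctrl.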

[5] = NCI Yeast Anticancer Drug Screen. Data for the mec2-1 strain (AID 157); conditions: S. cerevisiae mec2-1 strain, hits give high values
Procedure, shortened: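 Readout is yeast growth inhibition, normalised to vehicle-treated controls, in the mec2-1 strain exposed to compound.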

[6] = NCI Yeast Anticancer Drug Screen. Data for the rad14 strain (AID 159);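 note: 0% = growth of vehicle-treated control cultures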; conditions: S. cerevisiae rad14 strain growth inhibition, hits give high values
Procedure, shortened: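 Test compounds were applied to a repair-deficient yeast strain. Its growth was then compared with that of cultures given vehicle alone, and inhibition was expressed relative to those controls.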

[7] = NCI Yeast Anticancer Drug Screen. Data for the sgs1 mgt1 strain (AID 161);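 note: 0% = growth of cultures given vehicle only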; conditions: S. cerevisiae sgs1 mgt1 strain, hits give high values
Procedure, shortened: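 Percent growth inhibition was derived by comparing compound-exposed mutant yeast with vehicle-exposed cultures. The strain carries alterations in DNA damage repair.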

[8] = NCI Yeast Anticancer Drug Screen. Data for the CLN2oe strain (AID 163);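 note: 0% = growth of vehicle-only control cultures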; conditions: S. cerevisiae CLN2oe strain, hits give high values
Procedure, shortened: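 Values reflect how much compound exposure reduced yeast growth, referenced to vehicle-exposed cells. Assay organism is a strain with a defined genetic change affecting cell-cycle control.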

[9] = NCI Yeast Anticancer Drug Screen. Data for the cln2 rad14 strain (AID 165);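 note: 0% = growth equal to vehicle treated cultures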; conditions: S. cerevisiae cln2 rad14 strain, hits give high values
Procedure, shortened: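 Relative to vehicle controls, growth inhibition of compound-treated cln2 rad14 yeast was recorded.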

[10] = NCI Yeast Anticancer Drug Screen. Data for the bub3 strain (AID 167); conditions: S. cerevisiae bub3 mutant strain, hits give high values
Procedure, shortened: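 Yeast carrying a defined mutation is treated with each compound, and growth is compared with that of vehicle-exposed cells to give inhibition.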

[11] = NCI Yeast Anticancer Drug Screen. Data for the wt2 strain (AID 169);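 note: 0% = growth of vehicle-treated yeast cultures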; conditions: S. cerevisiae wt2 strain growth inhibition, hits give high values
Procedure, shortened: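 Values express reduction in yeast growth under compound treatment, referenced to vehicle-treated cells.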

[12] = NCI Yeast Anticancer Drug Screen. Data for the mlh1 strain (AID 171);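 note: 0% = growth of vehicle-treated control cultures of the same strain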; conditions: S. cerevisiae mlh1 strain growth inhibition, hits give high values
Procedure, shortened: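 Steps: expose the defined-mutant yeast strain to compound; expose a parallel culture to vehicle; measure growth; express compound effect as inhibition relative to the vehicle culture.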

[13] = NCI Yeast Anticancer Drug Screen. Data for the mlh1 rad18 strain (AID 175); conditions: S. cerevisiae mlh1 rad18 strain growth inhibition, hits give high values
Procedure, shortened: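 Test agents were incubated with a yeast strain of defined genotype (DNA damage repair defect). Inhibition of growth was derived by comparison with vehicle-exposed cultures.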

[14] = NCI Yeast Anticancer Drug Screen. Data for the rad18 strain (AID 177); conditions: S. cerevisiae rad18 mutant growth inhibition, hits give high values
Procedure, shortened: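 A genetically defined yeast mutant impaired in DNA damage repair was treated with test compounds, then its growth was measured against cultures receiving vehicle alone.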

[15] = NCI Yeast Anticancer Drug Screen. Data for the sgs1 strain (AID 173);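 note: 0% = growth of vehicle-only control cultures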; conditions: S. cerevisiae sgs1 mutant, hits give high values
Procedure, shortened: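 Treat defined-mutant yeast with compound; measure growth; calculate inhibition relative to vehicle-treated cells.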

[16] = at 5.0 µM (retest, dose inferred, filed as 0.5)
[17] = at 50.0 µM (retest, dose inferred, filed as 5.0)

Measured: growth inhibition

O=Nn1c2ccccc2c2ccccc21
inactive: [1]; at 1.2 µM -15% | [1]; at 3.7 µM -18% | [1]; at 11.0 µM -22% | [1]; at 33.0 µM 5% | [1]; at 100.0 µM 68% | [2]; at 1.2 µM 2% | [2]; at 3.7 µM 21% | [2]; at 11.0 µM 7% | [2]; at 33.0 µM 9% | [2]; at 100.0 µM 60% | [3]; at 1.2 µM 0% | [3]; at 3.7 µM 18% | [3]; at 11.0 µM 9% | [3]; at 33.0 µM 50% | [4]; at 1.2 µM 12% | [4]; at 3.7 µM -1% | [4]; [16] -13% | [4]; at 11.0 µM -3% | [4]; at 33.0 µM 23% | [4]; [17] 13% | [4]; at 50.0 µM 27.5% and 25.4% | [5]; at 1.2 µM -17% | [5]; at 3.7 µM 2% | [5]; [16] -1% | [5]; at 11.0 µM 1% | [5]; at 33.0 µM 21% | [5]; [17] 9% | [5]; at 50.0 µM 16.7% and 11.6% | [5]; at 100.0 µM 65% | [6]; at 1.2 µM 10% | [6]; at 3.7 µM 6% | [6]; at 11.0 µM 11% | [6]; at 33.0 µM 49% | [7]; [16] 2% | [7]; [17] -10% | [7]; at 50.0 µM 5.25% and 16.6% | [8]; at 1.2 µM 11% | [8]; at 3.7 µM 4% | [8]; at 11.0 µM 11% | [8]; at 33.0 µM 2% | [8]; at 100.0 µM 65% | [9]; [16] 5% | [9]; [17] 67% | [9]; at 50.0 µM 3.15% and 40.1% | [10]; at 1.2 µM -7% | [10]; at 3.7 µM -9% | [10]; [16] -28% | [10]; at 11.0 µM -14% | [10]; at 33.0 µM -3% | [10]; at 50.0 µM 1.5% and 66% | [10]; at 100.0 µM 59% | [11]; at 1.2 µM -46% | [11]; at 3.7 µM -34% | [11]; at 11.0 µM -28% | [11]; at 33.0 µM -15% | [11]; at 100.0 µM 62% | [12]; at 1.2 µM 27% | [12]; at 3.7 µM 27% | [12]; at 11.0 µM 19% | [12]; at 33.0 µM 56% | [13]; [16] -16% | [13]; [17] 16% | [13]; at 50.0 µM 21.5% and 15.5% | [14]; at 1.2 µM 9% | [14]; at 3.7 µM 7% | [14]; at 11.0 µM -9% | [14]; at 33.0 µM 24%
active: [3]; at 100.0 µM 79% | [4]; at 100.0 µM 83% | [6]; at 100.0 µM 92% | [10]; [17] 95% | [12]; at 100.0 µM 93% | [14]; at 100.0 µM 86%

CC(=O)Oc1ccc(C(=O)c2ccccc2)c(O)c1
active: [1]; at 100.0 µM 96% | [2]; at 100.0 µM 96% | [3]; at 100.0 µM 85% | [4]; [17] 95% | [4]; at 50.0 µM 70.2% | [4]; at 100.0 µM 96% | [5]; [17] 99% | [5]; at 100.0 µM 96% | [6]; at 100.0 µM 92% | [7]; [17] 88% | [7]; at 50.0 µM 74.5% | [8]; at 100.0 µM 96% | [9]; [17] 82% | [10]; [17] 88% | [10]; at 50.0 µM 74% | [10]; at 100.0 µM 95% | [12]; at 100.0 µM 96% | [15]; at 100.0 µM 96% | [13]; [17] 98% | [14]; at 100.0 µM 97%
inactive: [1]; at 1.2 µM -7% | [1]; at 3.7 µM -10% | [1]; at 11.0 µM 2% | [1]; at 33.0 µM 28% | [2]; at 1.2 µM -2% | [2]; at 3.7 µM -1% | [2]; at 11.0 µM -4% | [2]; at 33.0 µM 10% | [3]; at 1.2 µM 14% | [3]; at 3.7 µM 20% | [3]; at 11.0 µM 19% | [3]; at 33.0 µM 47% | [4]; at 1.2 µM -4% | [4]; at 3.7 µM 1% | [4]; [16] 60% | [4]; at 11.0 µM -2% | [4]; at 33.0 µM 32% | [5]; at 1.2 µM -31% | [5]; at 3.7 µM -5% | [5]; [16] 64% | [5]; at 11.0 µM 2% | [5]; at 33.0 µM 26% | [5]; at 50.0 µM 50% | [6]; at 1.2 µM -24% | [6]; at 3.7 µM -20% | [6]; at 11.0 µM -19% | [6]; at 33.0 µM 21% | [7]; [16] -18% | [8]; at 1.2 µM -7% | [8]; at 3.7 µM -9% | [8]; at 11.0 µM -10% | [8]; at 33.0 µM 12% | [9]; [16] 27% | [9]; at 50.0 µM 58.9% | [10]; at 1.2 µM -36% | [10]; at 3.7 µM -38% | [10]; [16] 5% | [10]; at 11.0 µM -58% | [10]; at 33.0 µM -25% | [12]; at 1.2 µM -2% | [12]; at 3.7 µM -1% | [12]; at 11.0 µM 0% | [12]; at 33.0 µM 36% | [15]; at 1.2 µM 6% | [15]; at 3.7 µM 10% | [15]; at 11.0 µM 13% | [15]; at 33.0 µM 46% | [13]; [16] 50% | [13]; at 50.0 µM 61.8% | [14]; at 1.2 µM 0% | [14]; at 3.7 µM 13% | [14]; at 11.0 µM 17% | [14]; at 33.0 µM 39%
